Some test systems named below: HCT-15 colon; HT29 colon; SNB-75 CNS; SNB-19 CNS; U251 CNS; PC-3 prostate; UACC-62 melanoma; SK-MEL-28 melanoma; LOX IMVI melanoma.
Experiment in all cases: NCI-60 one-dose screen, 48 h (100 = growth as untreated, 0 = no growth, -100 = all killed)
What all share (conditions): 10 µM unless noted

This is part of a sample that, as a whole, favours compounds with a hit. Of some 83,000 tested, about 20% had one in any assay.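 A percent growth of 40 corresponds to 60% growth inhibition; 0 means no net growth; -100 means all cells died. Active threshold: below 10.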 Unmarked numbers belong to inactive results. The source made the active and inactive calls.

Data on 15 molecules can be found in PubChem BioAssay (NCI).

On to `O=C1c2ccccc2OC=C(c2ccccc2)N1CCCCNc1ccc(S(=O)(=O)Nc2ncccn2)cc1`, for which the growth in the experiment on HCT-15 colon is 96.1%; in the experiment on HT29 colon, 100%; with SNB-75 CNS, 80%; in the experiment on SNB-19 CNS, 101%; in the experiment with U251 CNS, 91.1%; in the experiment with PC-3 prostate it was 76.4%. Moreover, the growth with UACC-62 melanoma is 86.8%; with SK-MEL-28 melanoma, 108%.

Consider `CC[C@H]1OC(=O)[C@H](C)[C@@H](O[C@H]2C[C@@](C)(OC)[C@@H](O)[C@H](C)O2)[C@H](C)[C@@H](O[C@@H]2O[C@H](C)C[C@H](N(C)C)[C@H]2O)[C@](C)(O)C[C@H](C)CN(C)[C@H](C)[C@@H](O)[C@]1(C)O`, for which the growth is 97.1% in the experiment with HCT-15 colon; 102% in the experiment with HT29 colon; 80.8% with SNB-75 CNS; 93.4% in the experiment with SNB-19 CNS; 94.8% in the experiment with U251 CNS; 91% in the experiment with PC-3 prostate. For the same molecule, the growth was 98.3% in the experiment with UACC-62 melanoma and 114% with SK-MEL-28 melanoma.

Consider `COc1ccc(C2Nc3c(c(C(C)(C)C)nn3-c3ccccc3)C(=O)CS2)cc1` (centres undefined), for which the growth in the experiment with HCT-15 colon was 97.7%; with HT29 colon, 86.7%; with SNB-75 CNS it was 89.2%; in the experiment with SNB-19 CNS, 98.8%; with U251 CNS, 102%; in the experiment on PC-3 prostate, 79.5%. The growth in the experiment on UACC-62 melanoma is 80%; with SK-MEL-28 melanoma it was 113%.

Consider `N#Cc1nnn(-c2ccc(S(N)(=O)=O)cc2)c1NCC(=O)c1ccccc1`, for which the growth is 98.3% in the experiment on HCT-15 colon; 95.5% in the experiment with HT29 colon; 80% with SNB-75 CNS; 92.2% in the experiment with SNB-19 CNS; 93.6% in the experiment on U251 CNS; 84.1% in the experiment with PC-3 prostate. In addition, the growth in the experiment with UACC-62 melanoma was 96%; with SK-MEL-28 melanoma, 111%.

For the molecule `COc1cc(-c2nc3ccccc3[nH]2)ccc1OCc1nnc(-c2ccc(CC(C)C)cc2)o1`, the growth was 76.5% with HCT-15 colon; 75.2% with HT29 colon; 94.3% in the experiment with SNB-75 CNS; 91.8% with SNB-19 CNS; 69.5% with U251 CNS; 86% in the experiment on PC-3 prostate. Besides, the growth in the experiment with UACC-62 melanoma was 92.7%; in the experiment on LOX IMVI melanoma it was 103%; in the experiment with SK-MEL-28 melanoma, 93.5%.

Turning to `OCCNc1nccc(N2CCN(c3ccnc4cc(Cl)ccc34)CC2)n1`, the growth was 51.3% in the experiment on HCT-15 colon; 45.7% in the experiment on HT29 colon; 71.3% in the experiment on SNB-75 CNS; 88.9% with SNB-19 CNS; 86% in the experiment on U251 CNS; 72.2% in the experiment on PC-3 prostate. Besides, the values for the growth with UACC-62 melanoma and with SK-MEL-28 melanoma were 71.4% and 94%, respectively.

As to `CCCOc1ccc2nc(NC(=O)OC)[nH]c2c1`, the growth in the experiment with HCT-15 colon was 12.4%; with HT29 colon it was 0.423% (active); with SNB-75 CNS, 46.1%; in the experiment on SNB-19 CNS, 34%; in the experiment on U251 CNS it was 12.7%; in the experiment with PC-3 prostate, 19.7%. Further, the growth with UACC-62 melanoma was 22.3%; in the experiment on LOX IMVI melanoma, 24.4%; in the experiment on SK-MEL-28 melanoma it was 66.5%.

For `c1ccc(CCNc2ncnc3[nH]ncc23)cc1`, the growth in the experiment with HCT-15 colon is 105%; in the experiment with HT29 colon, 94%; in the experiment with SNB-75 CNS, 92.6%; in the experiment with SNB-19 CNS, 105%; in the experiment on U251 CNS, 94.1%; with PC-3 prostate, 67%. Moreover, the growth is 86.4% with UACC-62 melanoma, 89.1% with LOX IMVI melanoma and 114% in the experiment on SK-MEL-28 melanoma.

Consider `CC(=O)c1cc2c(N)c(C(=O)Nc3ccccc3)sc2nc1C`, for which the growth was 60.3% with HCT-15 colon; 67.3% with HT29 colon; 66.8% with SNB-75 CNS; 68.4% in the experiment with SNB-19 CNS; 73.5% in the experiment on U251 CNS; 81% with PC-3 prostate. For the same molecule, the growth in the experiment on UACC-62 melanoma is 31.5%; in the experiment on LOX IMVI melanoma, 85.4%; in the experiment with SK-MEL-28 melanoma, 78.4%.

`O=C1c2cc3c(cc2-c2c1c1ccc(F)cc1c(=O)n2C[C@H](O)[C@@H](O)[C@H](O)CO)OCO3`: the growth was 5.37% (active) in the experiment on HCT-15 colon; -2.72% (active) in the experiment with HT29 colon; -38.4% (active) in the experiment on SNB-75 CNS; 4.38% (active) in the experiment on SNB-19 CNS; -19.1% (active) in the experiment with U251 CNS; 7.25% (active) in the experiment on PC-3 prostate. For the same molecule, the growth was -55.5% (active) in the experiment with UACC-62 melanoma, -30.4% (active) in the experiment with LOX IMVI melanoma and -37.6% (active) with SK-MEL-28 melanoma.

As to `COc1ccc(/C=C/c2nc3ccccc3nc2/C=C/c2ccc(OC)cc2)cc1`, the growth in the experiment with HCT-15 colon was 94.5%; with HT29 colon, 95.1%; in the experiment with SNB-75 CNS it was 87.8%; with SNB-19 CNS, 108%; in the experiment with U251 CNS, 95.4%; in the experiment on PC-3 prostate, 80.3%. For the same molecule, the results for the growth with UACC-62 melanoma, in the experiment on LOX IMVI melanoma and in the experiment with SK-MEL-28 melanoma were 90%, 102% and 102%, respectively.

As for `CC(C)(C)c1cc(/C=N\NC(=O)/C=C/C=C/c2ccc3c(c2)OCO3)c(O)c(C(C)(C)C)c1`, the growth in the experiment on HCT-15 colon was 63.7%; with HT29 colon, 92%; in the experiment with SNB-75 CNS, 31.9%; with SNB-19 CNS, 85.5%; in the experiment with U251 CNS, 84%; with PC-3 prostate, 69.1%. The values for the growth with UACC-62 melanoma, in the experiment with LOX IMVI melanoma and with SK-MEL-28 melanoma were 71.5%, 61.7% and 85.8%, respectively.

Turning to `CCOc1cc2ncc(C#N)c(Nc3ccc(F)c(Cl)c3)c2cc1NC(=O)CC1CCSS1` (centres undefined), the growth with HCT-15 colon was -71.1% (active); in the experiment with HT29 colon it was -72.5% (active); in the experiment on SNB-75 CNS, -72% (active); with SNB-19 CNS, -34.5% (active); with U251 CNS, -58.9% (active); with PC-3 prostate it was -72.6% (active). Also, the growth is -66% (active) in the experiment on UACC-62 melanoma and -79.1% (active) in the experiment on SK-MEL-28 melanoma.

Regarding `Cc1cc(N[C@@H]2CCC[C@H](Nc3ccnc4cc(Cl)ccc34)C2)nc(N2CCCCCC2)n1`, the growth was -73.2% (active) in the experiment on HCT-15 colon; -59.9% (active) with HT29 colon; -83.7% (active) in the experiment on SNB-75 CNS; -22.2% (active) in the experiment on SNB-19 CNS; -92.6% (active) with U251 CNS; -67.7% (active) in the experiment with PC-3 prostate. Moreover, the growth is -90.2% (active) with UACC-62 melanoma, -86.3% (active) with LOX IMVI melanoma and -80.3% (active) with SK-MEL-28 melanoma.

Take `CCN1CCN(c2nc(NCCNc3ccnc4cc(Cl)ccc34)c3ccccc3n2)CC1`: the growth in the experiment on HCT-15 colon is 7.08% (active); in the experiment with HT29 colon it was -14.1% (active); in the experiment with SNB-75 CNS it was 44.7%; in the experiment on SNB-19 CNS, 14.4%; with U251 CNS, -16.7% (active); with PC-3 prostate it was 24.7%. For the same molecule, the growth in the experiment with UACC-62 melanoma is -87.9% (active); in the experiment with LOX IMVI melanoma, -62.9% (active); with SK-MEL-28 melanoma, -60.1% (active).
